Source: PubChem (several laboratories)
Only a selection was taken, and hits are over-represented in it overall.
Pyk2 oligo antag: antagonists of human Pyk2 oligomerization | Q14289 | Q293 cells, Pyk2 FERM NanoBiT luminescence; stronger effect = lower value | z-score (the deposit names both 25 µM and 10 µM) | hit rate 0.83% among 99,000 | AID 1347419;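 active means Z-score of -3 or lower, scaled per plate to the spread of control and sample wells; inactive means z-score above -3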;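 further: negative z-score means lost luminescence so less FERM oligomerization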
CD11b adhes enh: enhancers of human CD11b/CD18 binding to fibrinogen | K562 CD11b/CD18 adhesion to fibrinogen, ATPlite luminescence | activation, % at 10 µM | AID 1499 | P05107+P11215 | hit rate 0.07% among 93,000;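 active means 10 µM primary screen giving 50% or more activity, confirmed by 40% or more on retest at that dose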
CD11b adhes inh: blocks human CD11b/CD18 adhesion to fibrinogen; P05107+P11215; K562 CD11b/CD18 adhesion to fibrinogen, ATPlite luminescence; Mn2+ added to activate the integrin; inhibition, % at 10 µM; hit rate 0.54% among 93,000; AID 1497;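 active means primary inhibition of 50% or more at 10 µM, then 40% or more on retest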
DAT uptake mod: human DAT dopamine uptake with cocaine, either direction; hit rate 1.3% among 110,000; B-score at 10 µM; LLC-PK1 hDAT cells, [14C]-dopamine uptake with cocaine IC80; actives deviate in either direction;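 active means Z score or B-score, a plate-position-corrected score, falls beyond the plate's 99.7% confidence bounds, in either direction; inactive means both scores lie inside the 99.7% bounds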
FAK blocker: FAK (human) kinase inhibition; AID 727; hit rate 0.84% among 97,000; inhibition, %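 (tested at 7 µM)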; biochemical FAK kinase activity assay; in the data active means inhibition above about 19%
Target sequence (Q05397 whole entry, looked up): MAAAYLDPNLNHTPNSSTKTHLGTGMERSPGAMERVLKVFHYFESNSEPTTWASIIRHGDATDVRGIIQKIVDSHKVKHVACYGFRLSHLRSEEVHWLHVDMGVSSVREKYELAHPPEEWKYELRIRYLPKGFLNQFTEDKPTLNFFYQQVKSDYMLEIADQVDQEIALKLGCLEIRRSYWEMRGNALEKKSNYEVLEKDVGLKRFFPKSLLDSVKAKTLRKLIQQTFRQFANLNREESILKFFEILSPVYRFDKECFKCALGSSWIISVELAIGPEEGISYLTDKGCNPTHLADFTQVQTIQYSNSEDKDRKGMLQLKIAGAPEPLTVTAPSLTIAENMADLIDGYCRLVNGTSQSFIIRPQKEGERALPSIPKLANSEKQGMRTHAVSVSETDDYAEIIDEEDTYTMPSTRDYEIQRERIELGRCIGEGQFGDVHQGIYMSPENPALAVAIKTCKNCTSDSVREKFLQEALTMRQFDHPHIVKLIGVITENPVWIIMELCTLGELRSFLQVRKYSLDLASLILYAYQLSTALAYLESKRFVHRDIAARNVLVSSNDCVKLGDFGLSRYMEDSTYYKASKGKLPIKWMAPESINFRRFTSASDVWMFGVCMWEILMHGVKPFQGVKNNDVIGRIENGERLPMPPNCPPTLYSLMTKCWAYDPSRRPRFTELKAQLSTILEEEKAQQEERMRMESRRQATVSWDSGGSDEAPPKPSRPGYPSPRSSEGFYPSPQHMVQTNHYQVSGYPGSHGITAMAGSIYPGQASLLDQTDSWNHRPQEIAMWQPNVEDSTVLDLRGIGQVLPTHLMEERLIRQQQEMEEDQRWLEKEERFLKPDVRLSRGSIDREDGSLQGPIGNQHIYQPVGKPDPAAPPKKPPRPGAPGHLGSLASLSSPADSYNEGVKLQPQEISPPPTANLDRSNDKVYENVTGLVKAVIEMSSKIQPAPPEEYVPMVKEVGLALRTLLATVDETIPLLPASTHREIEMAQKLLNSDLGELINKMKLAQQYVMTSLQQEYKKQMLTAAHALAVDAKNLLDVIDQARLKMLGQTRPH
D1 allo mod: allosteric modulators of human D1 dopamine receptor. HEK293 D1, CRE-luciferase, dopamine EC30 potentiation; actives deviate in either direction. P21728. hit rate 5.9% among 58,000. B-score at 10 µM;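 active means luminescence count or its row- and column-corrected plate score outside the 99.7% band of the plate's sample wells, on either side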
D1 mod confirm: D1 receptor (human) allosteric modulation, confirmed; shares compounds with D1 allo mod; HEK293 D1 CRE-luciferase, dopamine EC30 potentiation; stronger effect = higher value; luminescence at 10 µM; hit rate 88% among 2,200; AID 642;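 active means luminescence in either of two replicates above the same-plate mean plus 3 SD of the low-dose dopamine control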
D1 ag no DA: secondary test of D1 modulators: activity without dopamine; shares compounds with D1 allo mod; HEK293 D1 CRE-luciferase, luminescence, no dopamine; stronger effect = higher value; luminescence at 10 µM; hit rate 0.8% among 1,900; in the data active means luminescence above about 3900
Isoprot counter: counter-screen for D1 modulators: isoproterenol response in HEK293 cells; shares compounds with D1 allo mod; HEK293 D1 CRE-luciferase, isoproterenol EC30 counter-screen; calls only at 10 µM; hit rate 63% among 2,200; AID 647;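 active means luminescence in either replicate above plate mean of wells with a partly effective reference agonist dose plus 3 SD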;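 further: isoproterenol raises cAMP through native beta-adrenoceptor Gs so signal bypasses D1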
Of the large screens only hits and unclear results are named; the others gave an inactive call (follow-up assays come after a bar, where shown).

c1ccc(-c2nn3c(-c4ccccc4)nnc3s2)cc1	D1 allo mod 6.25 (no result: FAK blocker) | D1 mod confirm 14100 | D1 ag no DA inactive | Isoprot counter inactive
CCCC(=O)NC(c1ccc(OC)c(OC)c1)c1c(O)ccc2ccccc12 (configuration not stated)	none (no result: D1 allo mod)
c1ccc(Cc2nnc3sc(-c4cccs4)nn23)cc1	D1 allo mod 11 (no result: CD11b adhes enh, CD11b adhes inh) | D1 mod confirm 20672 | D1 ag no DA inactive | Isoprot counter active
Cc1cc2c(cc(C(=O)OCC(=O)NCc3cccs3)n2C(C)C)o1	D1 allo mod 11 | D1 mod confirm 7700 | D1 ag no DA inactive | Isoprot counter active
CCN1CCN(C(c2cccs2)C(C)NC(=O)CC(C)C)CC1 (configuration not stated)	D1 allo mod 4.67 | D1 mod confirm inactive | D1 ag no DA inactive | Isoprot counter inactive
CCOC(=O)c1ccc(N2C(=O)c3n[nH]c(C)c3C2c2ccc(OC)cc2)cc1 (configuration not stated)	none
CCC(C)NC(=O)N[C@@H](CCSC)C(=O)OC (some centres not stated)	none (no result: D1 allo mod)
CCOC(=O)c1ccc(NS(=O)(=O)c2c(N)n(C)c(=O)n(C)c2=O)cc1	none (no result: Pyk2 oligo antag, CD11b adhes enh, CD11b adhes inh, FAK blocker, D1 allo mod)
COC(=O)c1cc(NC(=O)CSc2nc(C)cc(=O)[nH]2)cc(C(=O)OC)c1	D1 allo mod 2.9 | D1 mod confirm 6652 | D1 ag no DA inactive | Isoprot counter inactive
COc1cccc(C(=O)OCCN2C(=O)c3ccccc3C2=O)c1OC	D1 allo mod 3.1 | D1 mod confirm 5788 | D1 ag no DA inactive | Isoprot counter active
COC(=O)c1c(N)c(C#N)c(C)n1-c1ccccc1	D1 allo mod 3 | D1 mod confirm 8468 | D1 ag no DA inactive | Isoprot counter active
COc1ccc(S(=O)(=O)N2CCC(C(=O)N3CCCCC3)CC2)cc1Cl	none (no result: D1 allo mod)
c1ccc(-c2nc(N3CCOCC3)c3ccccc3n2)nc1	none
Cn1c(=O)c2c(nc(NCc3ccc4c(c3)OCO4)n2Cc2ccccc2F)n(C)c1=O	D1 allo mod 4.69 | D1 mod confirm 6940 | D1 ag no DA inactive | Isoprot counter active
CCOc1cc(C(=O)NCCOC)ccc1OC	D1 allo mod 4.8 | D1 mod confirm 7216 | D1 ag no DA inactive | Isoprot counter inactive
COc1ccc(C2=NOC3(CC(=O)N(c4ccc(C)cc4)C3=O)C2)c(OC)c1 (configuration not stated)	none
CC(C)(C)C1CCc2onc(C(=O)N3CCOCC3)c2C1 (configuration not stated)	D1 allo mod 6.01 (no result: FAK blocker) | D1 mod confirm 10148 | D1 ag no DA inactive | Isoprot counter active
COC(=O)C1CCN(C(=O)C2CCCCC2)CC1	none
Fc1ccc(-c2cc(C(F)(F)F)nc(NCC3CCCO3)n2)cc1 (configuration not stated)	D1 allo mod 5.5 (no result: FAK blocker) | D1 mod confirm 8052 | Isoprot counter inactive
COc1ccc(Cl)cc1NC(=O)C(C)N(C)Cc1ccc(C(F)(F)F)cc1 (configuration not stated)	none (no result: Pyk2 oligo antag, DAT uptake mod, FAK blocker, D1 allo mod)
CC(C)C1C(C#N)=C(N)Oc2n[nH]c(-c3ccccc3)c21 (configuration not stated)	D1 allo mod 3.8 (no result: CD11b adhes enh, CD11b adhes inh) | D1 mod confirm 13728 | D1 ag no DA inactive | Isoprot counter inactive
CS(=O)(=O)N1CCN(Cc2ccc(C(F)(F)F)cc2)CC1	none (no result: D1 allo mod)
CC1N=C2c3ccccc3N=C(SCc3cc(=O)n4cc(Cl)ccc4n3)N2C1=O (configuration not stated)	D1 allo mod 4.19 (no result: CD11b adhes enh, CD11b adhes inh) | D1 mod confirm 10900 | D1 ag no DA inactive | Isoprot counter active
O=C(COc1ccc(S(=O)(=O)NC2CCCCC2)cc1)N1CCN(c2cccc(Cl)c2)CC1	none (no result: D1 allo mod)
CN(CCC#N)C(=O)COC(=O)c1ccc(CNS(=O)(=O)c2ccc(F)c(Cl)c2)cc1	none (no result: Pyk2 oligo antag, DAT uptake mod, FAK blocker, D1 allo mod)
FC(F)(F)c1ccc(Oc2ccc3cc(Br)ccc3c2)nc1	none (no result: Pyk2 oligo antag, DAT uptake mod, FAK blocker, D1 allo mod)
O=C(OCc1ccc(Cl)cc1Cl)c1ccncc1	none (no result: D1 allo mod)
Cc1ccccc1Nc1nc(N)nc(CSc2nnc(-c3ccccc3)n2C)n1	none (no result: D1 allo mod)
CCOCC(=O)Nc1nnc(Cc2ccc(OC)cc2)s1	none (no result: CD11b adhes enh, CD11b adhes inh, D1 allo mod)
COCCNC(=O)c1ccccc1NC(=O)c1ccc(OC)c(OC)c1	none (no result: FAK blocker)
CCOC(=O)C1CCN(S(=O)(=O)c2ccc3c4c(cccc24)C(=O)N3)CC1	none (no result: Pyk2 oligo antag)
Cc1cc2ncn(-c3ncnc4sc5c(c34)CCC(C)C5)c2cc1C (configuration not stated)	none (no result: DAT uptake mod, D1 allo mod)
Clc1cccc(NCc2nnc(SCc3ccccc3Cl)o2)c1	none (no result: DAT uptake mod, D1 allo mod)
CCOC(=O)c1cc2c(=O)n3ccccc3nc2n(CCOC)c1=NC(=O)C(C)(C)C	none
CCOC(=O)C(=O)Nc1nnc(CCc2ccccc2)s1	none (no result: CD11b adhes enh, CD11b adhes inh, D1 allo mod)
COc1ccc(CCNS(=O)(=O)c2cccc(C)c2)cc1OC	none (no result: D1 allo mod)
CCOc1ccc(S(=O)(=O)Nc2ccc3c(c2)OCO3)c2cccnc12	D1 allo mod 4.77 | D1 mod confirm 9784 | D1 ag no DA inactive | Isoprot counter active
c1ccc(-c2nc[nH]c2-c2ccccc2)cc1	D1 allo mod 4.9 | D1 mod confirm 13428 | D1 ag no DA inactive | Isoprot counter inactive
CC1(C)Cc2c(sc3c2c(=N)n(Cc2ccco2)c(=O)n3Cc2ccc(F)cc2)CO1	D1 allo mod 23.2 (no result: FAK blocker) | D1 mod confirm 17584 | D1 ag no DA inactive | Isoprot counter active
CCOC(=O)Cn1nnnc1C(CC)N(Cc1ccccc1)Cc1cc2cc(C)ccc2[nH]c1=O (configuration not stated)	none (no result: D1 allo mod)
O=C(Nc1ccccc1C(F)(F)F)N1CCN(c2ccc3nnc(-c4ccc(F)cc4)n3n2)CC1	D1 allo mod 3.9 (no result: FAK blocker) | D1 mod confirm 7116 | D1 ag no DA inactive | Isoprot counter active
c1ccc(Cc2nnc3sc(-c4ccc5c(c4)OCCO5)nn23)cc1	D1 allo mod 6.9 (no result: Pyk2 oligo antag) | D1 mod confirm 12856 | D1 ag no DA inactive | Isoprot counter active
CCN(CC)c1ccc2c(c1)OC(N)=C(C#N)C2c1cccnc1 (configuration not stated)	D1 allo mod 9.28 (no result: CD11b adhes enh, CD11b adhes inh) | D1 mod confirm 13200 | D1 ag no DA inactive | Isoprot counter active
COc1ccccc1C1CC(c2ccc(Cl)cc2)Nc2ncnn21 (configuration not stated)	none
CCOC(=O)C1CCCN(C(=O)c2cc(Cl)ccc2Cl)C1 (configuration not stated)	D1 allo mod 4.2 | D1 mod confirm 5420 | D1 ag no DA inactive | Isoprot counter inactive
CCC(Sc1nc(-c2ccccc2)c(C#N)c(=O)[nH]1)C(=O)Nc1nnc(C)s1 (configuration not stated)	none (no result: D1 allo mod)
O=C(c1cccc(C(F)(F)F)c1)N1CCOC12CCN(c1ncc(C(F)(F)F)cc1Cl)CC2	none (no result: D1 allo mod)
